GPR151 activ = human GPR151 activation; activation, % at 11.2 µM; PathHunter beta-arrestin GPR151 cells, luminescence; Q8TDV0; AID 1508602; 1% of 650,000 active; in the data active = activation above about 4.9%
Target sequence (Q8TDV0 whole entry, looked up): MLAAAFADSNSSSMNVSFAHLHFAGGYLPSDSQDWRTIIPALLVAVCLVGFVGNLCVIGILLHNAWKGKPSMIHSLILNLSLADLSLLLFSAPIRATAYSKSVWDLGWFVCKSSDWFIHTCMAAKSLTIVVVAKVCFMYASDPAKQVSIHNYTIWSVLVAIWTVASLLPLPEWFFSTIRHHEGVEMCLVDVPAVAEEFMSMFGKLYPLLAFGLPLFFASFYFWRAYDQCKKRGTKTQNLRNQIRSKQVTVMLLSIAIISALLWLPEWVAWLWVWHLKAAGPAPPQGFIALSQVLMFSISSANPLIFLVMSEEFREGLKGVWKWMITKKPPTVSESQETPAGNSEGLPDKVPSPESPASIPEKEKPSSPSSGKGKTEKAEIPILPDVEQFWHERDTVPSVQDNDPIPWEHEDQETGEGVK
TEAD-YAP block = TEAD-YAP interaction inhibition; inhibition, % at 9.12 µM; 1.4% of 640,000 active; HEK-TIYL cells, TEAD-Gal4/YAP UAS-luciferase luminescence; AID 1259422; in the data active = inhibition above about 32%
MITF primary = blocks human microphthalmia-associated transcription factor. 0.91% of 650,000 active. AID 1259374. AlphaScreen MITF homodimerization, bead proximity signal. inhibition, % at 2.6 µM; in the data active = inhibition above about 50%
FBW7 activator = activators of human E3 ligase FBW7; AlphaScreen FBW7–phospho-cyclin E peptide binding, activator screen; normalized activity (activation), % at 26.1 µM; 0.13% of 650,000 active; AID 1259310; in the data active = normalized activity above about 1.9%;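 also: purified mutant Fbw7 with reduced substrate affinity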
GPR151 confirm = confirmation of human GPR151 activators; shares compounds with GPR151 activ; GPR151 PathHunter beta-arrestin cells, luminescence, 90 min; % of EA-reagent control over plate median; activation, % at 11.2 µM; 6,700 tested, under 10 active;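 active = mean percent activation across replicates above the confirmation screen cutoff of 4.91%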
GPR119 ag = GPR119 activation, counter-screen for GPR151 activators. shares compounds with GPR151 activ. GPR119 PathHunter beta-arrestin cells, luminescence, 90 min; 0 = compound-well median, 100 = enzyme-acceptor control. activation, % at 11.2 µM. 0.3% of 6,700 active. AID 1508611;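 active = mean percent activation in the counterscreen above 29.09%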;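 also: counterscreen on off-target GPR119 to flag nonselective hits from the GPR151 activator screen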
Large screens that a line does not name were inactive (follow-up assays come after a bar, where shown); ! = a repeat was not active. Only some compounds are listed: those with a hit (about 3.5% of all), similar ones and a draw of the others.

CCC(=O)NC(c1nnc2n1CCN(Cc1ccc(C)c(C)c1)CC2)C(C)C (stereo not given)	GPR151 activ 9.8 | GPR151 confirm inactive | GPR119 ag inactive
O=c1[nH]ncc(N/N=C\c2ccc(O)c([N+](=O)[O-])c2)c1Cl	none
COC(=O)C(C(C)=O)C1c2ccccc2Oc2ccc(F)cc21 (stereo not given)	none
O=C1CCCN1CCn1cnc2c(NCCOc3ccccc3)nc(N3CCc4ccccc4C3)nc21	GPR151 activ 15.2 | GPR151 confirm inactive | GPR119 ag inactive
c1nc(NC2CC2)c2[nH]c(N3CCOCC3)nc2n1	GPR151 activ 5.0 | GPR151 confirm inactive | GPR119 ag inactive
CCCCNC(=O)CSCc1nc(-c2ccc(C)cc2)oc1C	none
COc1ccc(-c2noc(CNC(=O)c3cccc(OC)c3)n2)cc1	none
O=C(NCCCN1CCCCCC1)C(c1ccccc1)C1CCCCC1 (stereo not given)	GPR151 activ 5.3 (no result: TEAD-YAP block) | GPR151 confirm inactive | GPR119 ag inactive
CSc1ccccc1NC(=O)N1CCCC(N(C)CCc2ccccn2)C1 (stereo not given)	GPR151 activ 5.2 | GPR151 confirm inactive | GPR119 ag inactive
Cc1ccc(-n2ncc3c(=O)n(Cc4cccnc4)cnc32)cc1	GPR151 activ 6.6 | GPR151 confirm inactive | GPR119 ag inactive
CCOC(=O)N1CCN(C(=O)c2ccc(CN3CCC(Cc4ccccc4)CC3)cc2)CC1	GPR151 activ 4.9 | GPR151 confirm inactive | GPR119 ag inactive
CC(=O)c1cccc(-c2nc(C)cc(NCCN3CCOCC3)n2)c1	GPR151 activ 11.3 | GPR151 confirm inactive | GPR119 ag inactive
O=C(COc1ccccc1Cl)Nc1ccc(N2CCN(C(=O)c3ccco3)CC2)cc1	GPR151 activ 9.9 | GPR151 confirm inactive | GPR119 ag inactive
COc1cccc(-c2cnn3ccc(Nc4cc(OC)c(OC)c(OC)c4)nc23)c1	none
Cc1cc(C)c(NC(=O)CSc2nnc(-c3c[nH]c4ccccc34)n2C)c(C)c1	none
COc1ccc(/C=C\C23N(Cc4ccccc4)C(=O)CN2c2ccccc2C3(C)C)cc1OC (stereo not given)	none
COc1ccc(OC)c2[nH]c(=O)c(CCNC(=O)c3ccc([N+](=O)[O-])cc3)cc12	none
CC[C@@H]1NC(=O)[C@@H]2C[C@H](NC(=O)c3cccc(F)c3F)CN2C1=O	GPR151 activ 9.7 | GPR151 confirm inactive | GPR119 ag inactive
COc1ccc(COc2ccc3c(C(F)(F)F)cc(=O)oc3c2)cc1	none
O=C(c1ccn[nH]1)N1CCC(n2nnc3cccnc32)CC1	none
Cc1ccc(COc2c(Br)cc(/C=C(\C#N)c3nn(CCO)c(N)c3C#N)cc2Br)cc1	GPR151 activ 6.9 | GPR151 confirm inactive | GPR119 ag inactive
CCOC(=O)c1c(NC(=O)COc2ccc(CC)cc2)sc2c1CCC2	none
Nc1nonc1-n1nnc(C(=O)N/N=C/c2c(F)cccc2Cl)c1-c1ccccc1	none
CCOc1ccc(CN2CCNC(=O)C2CC(=O)NCCc2cccc(Cl)c2)cc1 (stereo not given)	none
CN(C)S(=O)(=O)c1ccc(NC(=O)C(=O)Nc2ccc3c(c2)CCC3)cc1	none
CN(C)c1ccc(/C=C/CN2CCCCCC2)cc1	GPR151 activ 4.9 | GPR151 confirm inactive | GPR119 ag inactive
COc1ccc(-c2noc(CCC(=O)N(C)c3ccccc3)n2)cc1	none
Cc1nn2c(N)c(C#N)cnc2c1C(N)=O	none
Nc1ccccc1-c1nc2ccccc2[nH]c1=O	GPR151 activ 5.9 | GPR151 confirm inactive | GPR119 ag inactive
Fc1cccc2sc(Nc3nc(-c4ccccn4)cs3)nc12	GPR151 activ 7.6, TEAD-YAP block 50.2 | GPR151 confirm inactive | GPR119 ag inactive
CC(=O)N1CCN(c2ccc(NC(=O)CSc3ccc(Cl)cc3)cc2Cl)CC1	none
CC(C)Sc1nc(-c2ccco2)nc2c1c(=O)n(C)c(=O)n2C	none
CC(NC(=O)C1CC1)C(c1cccs1)N1CCN(c2ccccc2F)CC1 (stereo not given)	none
CSC1=C(C#N)C(c2cccs2)C2=C(CCCC2=O)N1 (stereo not given)	none
Nc1ccccc1S(=O)(=O)Nc1ccccc1	GPR151 activ 5.0 | GPR151 confirm inactive | GPR119 ag inactive
Cc1ccc(NC(=O)Nc2nnc(N3CCCCC3)s2)c(C)c1	GPR151 activ 7.4 | GPR151 confirm inactive | GPR119 ag inactive
CC(C)(C)OC(=O)N1CCC(Nc2nccc(-c3ccc(S(C)(=O)=O)cc3)n2)CC1	none
CC1=CC(C)C(CNCCN2CCNCC2)C(C)C1 (stereo not given)	GPR151 activ 4.9 | GPR151 confirm inactive | GPR119 ag inactive
Cc1ccccc1CN1CCCN(C)CC1	none
CC(C)CCNC(=O)c1c(O)c2cccc3c2n(c1=O)CC3	GPR151 activ 7.0 | GPR151 confirm inactive | GPR119 ag inactive
Cc1cccc(NC(=O)N2CCC(NC(=O)C3CCCCC3)CC2)c1	GPR151 activ 5.9 | GPR151 confirm inactive | GPR119 ag inactive
O=c1c2nccnc2nc(SCc2cccc(F)c2)n1Cc1ccco1	GPR151 activ 12 | GPR151 confirm inactive | GPR119 ag inactive
CC(C)N(C(=O)C(F)(F)F)C(C(=O)NC1CCCCC1)c1ccncc1 (stereo not given)	GPR151 activ 5.8 | GPR151 confirm inactive | GPR119 ag inactive
CC(=O)c1c(C)n(CC(N)=O)c2ccccc12	none
COc1cc(Nc2ccc(NC(=O)Nc3ccccc3)cc2)nc(C)n1	GPR151 activ 7.9 | GPR151 confirm inactive | GPR119 ag inactive
CC(C)n1cnc2c(NCCO)nc(-c3cccc(N)c3)nc21	none
CCOc1cc(N2CCOCC2)c(OCC)cc1NC(=O)CN(CC)C1CCCCC1	none
Cc1nc(N2CCC(C)CC2)nc(N2CCC(C)CC2)c1[N+](=O)[O-]	none
c1ccc(Oc2cccc(OCCCCN3CCOCC3)c2)cc1	none
O=C1NC(CC(=O)N2CCC(C(=O)c3nc4ccccc4s3)CC2)c2ccccc21 (stereo not given)	GPR151 activ 5.1 | GPR151 confirm inactive | GPR119 ag inactive
CCN(CC)c1nc(NCCO)nc(N2CCN(c3ccccn3)CC2)n1	GPR151 activ 7.6 | GPR151 confirm inactive | GPR119 ag inactive
CS(=O)(=O)N1CCC(Oc2ccc(-c3ccc(C#N)cc3)cc2)CC1	GPR151 activ 11.7 | GPR151 confirm inactive | GPR119 ag inactive
CC(Cc1ccccc1)N=C1SCC(=O)N1Cc1ccccc1 (stereo not given)	GPR151 activ 7.6 | GPR151 confirm inactive | GPR119 ag inactive
CCc1ccc(Nc2nc(N3CCCC3)nc(N3CCCC3)n2)cc1	GPR151 activ 4.9 | GPR151 confirm inactive | GPR119 ag inactive

Bioassay records from PubChem.
